{"source": "PubChem BioAssay (NCI)", "note": "Compounds without any hit were thinned out: in the full panel of roughly 83,000, 20% have a hit.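 Step 1: grow cells in 96-well plates. Step 2: add test compound at a single concentration. Step 3: incubate 48 h. Step 4: record percent growth.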 Unmarked numbers belong to inactive results. Calls of active or inactive are those of the source.", "data": [{"test_system": "A498 renal", "experiment": "NCI-60 one-dose screen, 48 h (100 = growth as untreated, 0 = no growth, -100 = all killed)", "settings": "10 µM unless noted", "protocol": "Growth inhibition of the A498 human tumor cell line is measured as a screen for anti-cancer activity. Cells are grown in 96 well plates and exposed to the test compound for 48 hours. Compounds are tested at a single concentration, which is 10^-5 M for most compounds. The reported endpoint is percent growth (GI% or GIPRCNT), where numbers from 0 - 100% represent growth inhibition, and numbers from -100% - 0 represent cell death. For example, a value of 40 represents 60% growth inhibition. A value of 0 means no net growth occurred over the course of the experiment. A value of -40 indicates 40% of cells at the beginning of the experiment died by the end of the experiment. A value of -100 means all cells are dead at the end of the experiment.\nNCI-60 Human Tumor Cell Lines Screen was performed using the standard one-dose NCI protocol, which is described in more detail at https://dtp.cancer.gov/discovery_development/nci-60/default.htm.\nCompounds with GIPRCNT values below 10 were considered active. Activity score was based on GIPRCNT using the following formula: […]\nScore is 0 for GIPRCNT values of 100 or above, 50 for GIPRCNT values of 0, and 100 for GIPRCNT values of -100.", "values": [{"smiles": "N#CC(C#N)C(C#N)C#N", "growth": "99%"}, {"smiles": "CC[n+]1c(/C=C/c2ccc(N3CCCC3)cc2)cccc1/C=C/c1ccc(N2CCCC2)cc1", "growth": "-93% (active)"}, {"smiles": "NS(=O)(=O)c1ccc(-n2ncc3c(SCc4ccccc4)ncnc32)cc1", "growth": "111%"}, {"smiles": "C[C@H](C(=O)N[C@@H](Cc1ccc(-c2ccccc2)cc1)C(=O)NC1CC(C)(C)NC(C)(C)C1)c1ccc(-c2ccccc2)c(F)c1", "growth": "-4.66% (active)"}, {"smiles": "O=C1C=CC(=O)N1c1ccccn1", "growth": "95.8%"}, {"smiles": "O=C1NC(=S)S/C1=C\\c1cc(Br)ccc1O", "growth": "76%"}, {"smiles": "COc1cccc2c1C(=O)c1c(O)c3c(c(O)c1C2=O)C[C@@](O)(C(C)=O)C[C@@H]3O[C@H]1C[C@H](N)[C@H](O)[C@H](C)O1", "growth": "-72.7% (active)"}, {"smiles": "COc1ccc2nc(-c3ccc(Cl)cc3)cc(-c3nnc(SCC(=O)Nc4ccc(C(C)=O)cc4)n3-c3ccccc3)c2c1", "growth": "100%"}, {"smiles": "Cc1sc2nc3c4ccccc4c(NCCCN(C)C)nn3c(=O)c2c1C", "growth": "51.8%"}, {"smiles": "CC(=O)Nc1c(Cl)cc2c(c1Cl)Cc1ccccc1-2", "growth": "93.7%"}, {"smiles": "O=[N+]([O-])c1cc([N+](=O)[O-])c(N2CCCC2)cc1NN=C(c1ccc(O)cc1)c1ccc(O)cc1", "growth": "122%"}, {"smiles": "O=C1OC2(c3ccccc31)c1ccccc1-c1ccccc12", "growth": "69.8%"}, {"smiles": "Cc1c2oc3c(C)ccc(C(=O)OC(C)C4NC(=O)C(C(C)C)N(C)C(=O)CN(C)C(=O)C5CCCN5C(=O)C(C(C)C)NC4=O)c3nc-2c(C(=O)OC(C)C2NC(=O)C(C(C)C)N(C)C(=O)CN(C)C(=O)C3CCCN3C(=O)C(C(C)C)NC2=O)c(N)c1=O", "note": "(stereo not given)", "growth": "-75.4% (active)"}, {"smiles": "Cc1sc2nc(NCc3ccccc3)[nH]c(=O)c2c1C", "growth": "48.9%"}, {"smiles": "CCOC(=O)c1cnc2c(C)cc(C)cc2c1NCCCN(C)C", "growth": "64.5%"}, {"smiles": "CCSc1nc(-c2ccc(F)cc2)c(C#N)c(=O)[nH]1", "growth": "112%"}, {"smiles": "Cc1nn(-c2ccccc2)cc1/C=C1\\SC(N2CCCCC2)=NC1=O", "growth": "71.3%"}, {"smiles": "CCCCN=C(N)c1ccc(OCCSCCOc2ccc(C(N)=NCCCC)cc2)cc1", "growth": "57.4%"}, {"smiles": "COc1ccc2c(c1)CC[C@@H]1[C@@H]2CC[C@]2(C)[C@@H](O)C(=O)C[C@@H]12", "growth": "95.7%"}, {"smiles": "O=c1ncc(-c2ccc(C(F)(F)F)cc2)c(NC2CCCCCC2)[nH]1", "growth": "84.4%"}, {"smiles": "COc1ccc(C(=O)/C=C/c2ccc(C)cc2)cc1OC", "growth": "80.7%"}, {"smiles": "O=C(Oc1cccc2ccccc12)c1ccccc1C(=O)c1ccccc1", "growth": "70.8%"}, {"smiles": "CCOC(=O)/C=C1/SC(=Nc2ccc(C#N)cc2)N(Cc2ccco2)C1=O", "growth": "87%"}, {"smiles": "O=C(O)CCC(=O)OC[C@@H](NC(=O)C(Cl)Cl)[C@H](O)c1ccc([N+](=O)[O-])cc1", "growth": "117%"}, {"smiles": "COc1ccc(-c2cc(-c3cccnc3)nc(S(=O)(=O)CC(=O)Nc3ccc(C)cc3)c2C#N)cc1OC", "growth": "57.3%"}, {"smiles": "CCOC(=O)c1sc(NC(=O)COc2ccc(/C=C3\\CCc4cc(OC)ccc4C3=O)cc2)nc1C", "growth": "76.6%"}, {"smiles": "COc1ccc(C(=O)COc2cccc(/C=C3\\COc4ccc5ccccc5c4C3=O)c2)cc1", "growth": "88.8%"}, {"smiles": "C/C(=C\\CCc1ccsc1)CC/C=C(\\C)CCCN1CCSCC1", "growth": "23.5%"}, {"smiles": "CN1CCN(CCCCCN=c2cc3c(=O)n(CCCCCN4CCN(C)CC4)c(=O)c4c(NCCCCCN5CCN(C)CC5)cc5c(O)n(CCCCCN6CCN(C)CC6)c(=O)c2c5c4-3)CC1", "growth": "95.6%"}, {"smiles": "CN(C)c1ccc(-n2nc3ccccc3n2)cc1", "growth": "96.4%"}, {"smiles": "CN1C(=O)C(C2=NN(C=O)C(c3ccc(F)cc3)C2)C(=O)N(C)C1=O", "note": "(stereo not given)", "growth": "96.7%"}, {"smiles": "NC(=O)c1cc(Cl)ccc1NC(=O)c1ccccc1-c1ccccc1", "growth": "27.5%"}, {"smiles": "O=C(Nc1nc2ccc(OC(F)(F)F)cc2s1)c1ccc(F)cc1", "growth": "16.4%"}, {"smiles": "Cc1ccc(-c2c3c(N)c4c(nc3nc3c2c(C)nn3-c2ccccc2)CCC4)cc1", "growth": "107%"}, {"smiles": "CC(C)Cn1cnc2c(NCn3nc(-c4cc(Cl)cc(Cl)c4Cl)n(/N=C/c4ccc(Cl)cc4)c3=S)nc3ccccc3c21", "growth": "96.8%"}, {"smiles": "O=c1[nH]cc(Nc2cc(Cl)c3nonc3c2[N+](=O)[O-])c(=O)[nH]1", "growth": "93.8%"}, {"smiles": "c1ccc(-c2n(Cc3ccc4ccccc4c3)cc[n+]2Cc2ccc3ccccc3c2)cc1", "growth": "-20.5% (active)"}, {"smiles": "CCCCc1n(Cc2ccc3ccccc3c2)cc[n+]1Cc1ccc2ccccc2c1", "growth": "0.276% (active)"}, {"smiles": "COc1cc(/C=N/NC(=O)c2ccc(C(F)(F)F)nc2Nc2ccc(Cl)cc2C)ccc1O", "growth": "-37.9% (active)"}, {"smiles": "COC(=O)c1cc2c(/C=C3/NC(=S)NC3=O)coc2n1C", "growth": "99.6%"}]}]}
